According to PubChem BioAssay (NCI):
The panel holds about 83,000 compounds, 20% with a hit somewhere; the sample as a whole holds those more often.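 Activity criterion: percent growth below 10, measured after cells in 96-well plates were exposed to a single compound concentration for 48 hours.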 A number with no mark means an inactive call. Calls of active or inactive are those of the source.

Assays:
Assay in all cases: NCI-60 one-dose screen, 48 h (100 = growth as untreated, 0 = no growth, -100 = all killed)
Details in all cases: 10 µM unless noted
[1] = system: RPMI-8226 leukemia
[2] = system: OVCAR-8 ovarian
[3] = system: OVCAR-5 ovarian
[4] = system: OVCAR-4 ovarian
[5] = system: SK-OV-3 ovarian
[6] = system: IGROV1 ovarian
[7] = system: HS 578T breast
[8] = system: NCI/ADR-RES ovarian
[9] = system: OVCAR-3 ovarian

CCCCCCCOc1c(OC)cc(C2CC(=O)Nc3c2c(C)nn3-c2nc3ccccc3[nH]2)cc1OC (stereo unspecified)
growth [1]: 8.24% (active) | growth [2]: -19.4% (active) | growth [3]: 9.97% (active) | growth [4]: -11.8% (active) | growth [5]: -51.3% (active) | growth [6]: 2.58% (active) | growth [7]: -19.8% (active) | growth [8]: 13.7%

Cc1nn(-c2ccccc2)c(Oc2ccc(Cl)cc2)c1/C=N\N=c1/sc2ccccc2n1C
growth [1]: 77.4% | growth [2]: 89.1% | growth [3]: 106% | growth [4]: 106% | growth [5]: 74.2% | growth [6]: 84.7% | growth [9]: 101% | growth [7]: 78.8% | growth [8]: 98.1%

Cc1ccc(/C=C/c2c(C(=O)/C=C/c3ccc(Cl)cc3)c(C)nc3ccccc23)cc1
growth [1]: -31.7% (active) | growth [2]: 13% | growth [3]: -33.4% (active) | growth [4]: 6.64% (active) | growth [5]: 55.1% | growth [9]: -46.2% (active) | growth [7]: -5.28% (active) | growth [8]: -21.6% (active)

C#Cc1cccc(NC(=O)c2ccc(NC(=O)CCl)cc2)c1
growth [1]: 2.29% [8.25 µM] (active) | growth [2]: -13.8% [8.25 µM] (active) | growth [3]: 40% [8.25 µM] | growth [4]: 17.1% [8.25 µM] | growth [5]: 77.3% [8.25 µM] | growth [6]: -55.5% [8.25 µM] (active) | growth [7]: 38.2% [8.25 µM] | growth [8]: 11.1% [8.25 µM]

O=C(N=c1oc2ccccc2cc1-c1cc2ccccc2[nH]1)c1ccc(Cl)cc1
growth [1]: 38.5% | growth [2]: 50.5% | growth [3]: 89.3% | growth [4]: 57.7% | growth [5]: 57.3% | growth [6]: 29.7% | growth [9]: 50.5% | growth [7]: 63.3% | growth [8]: 38.6%

c1coc(-c2c3ccc(=[N+]4CCCCC4)cc-3oc3cc(N4CCCCC4)ccc23)c1
growth [1]: -42.7% (active) | growth [2]: -61% (active) | growth [3]: -91.8% (active) | growth [4]: -41.9% (active) | growth [5]: -95.2% (active) | growth [9]: -99.2% (active) | growth [7]: -35.6% (active) | growth [8]: -60.2% (active)

COc1cc(/C=C/C(=O)N2CCN(C(=O)c3cc(OC)c(OC)c(OC)c3)CC2)ccc1OCCCN1C(=O)c2cccc3cccc(c23)C1=O
growth [1]: 21.6% | growth [2]: 50.6% | growth [3]: 107% | growth [4]: 77.9% | growth [5]: 121% | growth [9]: 73.5% | growth [7]: 38.6% | growth [8]: 68.9%

CCOP(=O)(OCC)C1CP(=O)(c2ccccc2)CC(C)=C1Cl (stereo unspecified)
growth [1]: 69.6% | growth [2]: 85.7% | growth [3]: 97.8% | growth [4]: 107% | growth [5]: 127% | growth [9]: 104% | growth [7]: 112% | growth [8]: 93.5%

Clc1cccc(Cl)c1C(Nc1nc2ccccc2s1)Nc1nc2ccccc2s1
growth [1]: 5.02% (active) | growth [2]: 108% | growth [3]: 90.3% | growth [4]: 84.6% | growth [5]: 94.2% | growth [6]: -15.1% (active) | growth [7]: 106% | growth [8]: 108%

Cc1c(C(=O)NC(Cc2ccccc2)C(O)C(=O)NCc2ccc(F)cc2)[nH]c2ccccc2c1=O (stereo unspecified)
growth [1]: 105% | growth [2]: 103% | growth [3]: 91% | growth [4]: 107% | growth [5]: 104% | growth [9]: 114% | growth [7]: 99% | growth [8]: 107%

CCN1C(=O)N(CC)C2Nn3c(s/c(=C\c4ccc(Cl)cc4Cl)c3=O)=NC21 (stereo unspecified)
growth [1]: 47.2% | growth [2]: 36.1% | growth [3]: 54.5% | growth [4]: 56.7% | growth [5]: 70.2% | growth [9]: 17.4% | growth [7]: 55.4% | growth [8]: 14.7%

Clc1ccc(-c2c3ccc(=[N+]4CCCCC4)cc-3oc3cc(N4CCCCC4)ccc23)cc1
growth [1]: -41.9% (active) | growth [2]: -50.6% (active) | growth [3]: -90.3% (active) | growth [4]: -82.5% (active) | growth [5]: -95.8% (active) | growth [9]: -98.3% (active) | growth [7]: -26.1% (active) | growth [8]: -65.7% (active)

O=C(NC(Cc1nnc2n(Cc3ccccc3)c(=O)c3c4c(sc3n12)CCCC4)c1ccc(Cl)cc1)c1ccccc1 (stereo unspecified)
growth [1]: 67.9% | growth [2]: 91.3% | growth [3]: 104% | growth [4]: 81% | growth [5]: 109% | growth [9]: 90.4% | growth [7]: 91.3% | growth [8]: 93.9%

COc1ccc2c(c1)O/C(=C\c1cccc(OCC(=O)Nc3nc(C)c(C)s3)c1)C2=O
growth [1]: -59.8% (active) | growth [2]: 15.1% | growth [3]: 12.7% | growth [4]: 67.8% | growth [5]: 101% | growth [9]: -33.1% (active) | growth [7]: 42.9% | growth [8]: -10.7% (active)

COc1ccc(N=Nc2ccc(O)c(=O)cc2)cc1
growth [1]: 9.86% (active) | growth [2]: 9.87% (active) | growth [3]: 47.8% | growth [4]: 31.8% | growth [5]: 16.5% | growth [6]: 15.1% | growth [7]: 30.7% | growth [8]: -29% (active)

COc1ccc(C2C(c3nn[nH]n3)=C(N)Oc3c2ccc2ccccc32)cc1 (stereo unspecified)
growth [1]: 66.5% | growth [2]: 83.8% | growth [3]: 104% | growth [4]: 83.7% | growth [5]: 79.5% | growth [6]: 53.6% | growth [7]: 76.4% | growth [8]: 28.3%

CC(C)C(=O)Nc1n[nH]c2cc(-c3cccc(NS(=O)(=O)C4CC4)c3)ccc12
growth [1]: 66.1% | growth [2]: 82.2% | growth [3]: 87.4% | growth [4]: 52.8% | growth [5]: 62.3% | growth [9]: 57.8% | growth [7]: 77.7% | growth [8]: 98.1%

CC(C)C(NC(=O)C1(NC(=O)OCc2ccccc2)CCCC1)C(=O)O (stereo unspecified)
growth [1]: 111% | growth [2]: 110% | growth [3]: 94.8% | growth [4]: 124% | growth [5]: 96.2% | growth [6]: 107% | growth [9]: 120% | growth [8]: 104%

O=C(Nc1cccc2c(O)c(N=Nc3ccc(S(=O)(=O)Nc4nccs4)cc3)cc(N=Nc3ccc(S(=O)(=O)Nc4nccs4)cc3)c12)C(Cl)Cl
growth [1]: -10.9% (active) | growth [2]: 59.1% | growth [3]: 112% | growth [4]: 90.3% | growth [5]: 107% | growth [9]: 35.9% | growth [7]: 56.4% | growth [8]: 101%

Cn1c(I)c(C#C[Si](C)(C)C)c(=O)n(C(=O)c2ccccc2)c1=O
growth [1]: -9.86% (active) | growth [2]: -20.6% (active) | growth [3]: 60.9% | growth [4]: 39.5% | growth [9]: 14.2% | growth [7]: 41% | growth [8]: 88.1%

COc1ccc(NC(=O)CSc2nc(C)c(C(C)=O)n2-c2ccc([N+](=O)[O-])cc2)cc1
growth [1]: 102% | growth [2]: 96.4% | growth [3]: 89.8% | growth [4]: 102% | growth [6]: 95.8% | growth [9]: 119% | growth [7]: 94.9% | growth [8]: 86%

CC(=O)OC[C@H]1OC(Sc2sc(C(=O)c3ccc(Br)cc3)c(N)c2-c2nc3ccccc3s2)[C@H](OC(C)=O)[C@@H](OC(C)=O)[C@@H]1OC(C)=O (stereo partly specified)
growth [1]: 43% | growth [2]: 46.1% | growth [3]: 65.7% | growth [4]: 12.9% | growth [6]: 45.6% | growth [9]: 76.2% | growth [7]: 43% | growth [8]: 57.9%

CCOc1ccccc1-n1c(CN2CCN(C(=O)COc3ccc(CNCCCCCCN4C5CCCC4CC(OC(=O)Nc4cc(C)ccc4OC)C5)cc3)CC2)nc2ccccc2c1=O (stereo unspecified)
growth [1]: -56.8% (active) | growth [2]: -88.4% (active) | growth [3]: -91.5% (active) | growth [4]: -84.7% (active) | growth [6]: -77.4% (active) | growth [9]: -91.6% (active) | growth [7]: -42.2% (active) | growth [8]: 67%

CCOC(=O)c1ccc(N2NC(=O)/C(=C/c3ccc([N+](=O)[O-])o3)C2=O)cc1
growth [1]: 90.7% | growth [2]: 97.9% | growth [3]: 108% | growth [4]: 110% | growth [5]: 117% | growth [9]: 88.7% | growth [7]: 113% | growth [8]: 111%

COc1ccc(NC(=O)CSc2nc(C)c(C(C)=O)n2-c2ccc(Cl)cc2)cc1
growth [1]: 97.3% | growth [2]: 88.7% | growth [3]: 98.6% | growth [4]: 85.3% | growth [6]: 95.1% | growth [9]: 100% | growth [7]: 90.4% | growth [8]: 89.4%

CCCCN(CCCC)CC(C)(C)C(O)c1ccc(OC)c2ccccc12 (stereo unspecified)
growth [1]: 4.33% (active) | growth [2]: 74.2% | growth [3]: 57.6% | growth [4]: 56.7% | growth [6]: -13.4% (active) | growth [9]: -11.9% (active) | growth [7]: 55.7% | growth [8]: 49.3%

COc1cccc2c1C(=O)c1c(O)c3c(c(O)c1C2=O)CC(O)(/C(C)=N/NC(=O)CCCCC(=O)N/N=C(\C)C1(O)Cc2c(O)c4c(c(O)c2C(OC2CC(N)C(O)C(C)O2)C1)C(=O)c1c(OC)cccc1C4=O)CC3OC1CC(N)C(O)C(C)O1 (stereo unspecified)
growth [1]: -66% [5 µM] (active) | growth [2]: 5% [5 µM] (active) | growth [3]: 7.09% [5 µM] (active) | growth [4]: -9.94% [5 µM] (active) | growth [5]: -7% [5 µM] (active) | growth [9]: -37.2% [5 µM] (active) | growth [7]: -40.4% [5 µM] (active) | growth [8]: 75.6% [5 µM]

O=C1c2cccc(NCCN=Cc3cc([N+](=O)[O-])ccc3O)c2C(=O)c2c(NCCN=Cc3cc([N+](=O)[O-])ccc3O)cccc21
growth [1]: 7.36% (active) | growth [2]: 78.5% | growth [3]: 86.3% | growth [4]: 69.3% | growth [6]: 73.5% | growth [9]: 85.1% | growth [7]: 53.9% | growth [8]: 99.9%

NS(=O)(=O)c1ccc(-n2nc(C(=O)N/N=C\c3ccc(F)cc3)cc2-c2ccc(Cl)cc2)cc1
growth [1]: 104% | growth [2]: 96.8% | growth [3]: 103% | growth [4]: 97.8% | growth [6]: 76.1% | growth [9]: 99.8% | growth [7]: 86% | growth [8]: 106%

O=c1[nH]ccc2nc(N3CCC(O)CC3)nc(Nc3ccc(N4CCOCC4)cc3)c12
growth [1]: 80.9% | growth [2]: 85.5% | growth [3]: 42.6% | growth [4]: 112% | growth [6]: 47.3% | growth [9]: 101% | growth [7]: 45.7% | growth [8]: 95.2%
